Active and inactive are the calls of the source.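 How the source made its calls: active means normalized viability below 100% at a tested concentration; inactive means the rest.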
Experiment: ovarian cancer cell viability with rucaparib, profiling panel, oncology-focused library, rucaparib conditional (AID 1508598)
Conditions: patient-derived ovarian cancer cells, CellTiter-Glo viability, 144 h, stronger effect = lower value
[1] = at 5 µM, OCI-P5x cells, with rucaparib 20 µM, 100% = cells with rucaparib alone
[2] = at 5 µM, OCI-P5x cells, without rucaparib
[3] = at 0.000305 µM, OCI-C5x cells, with rucaparib 10 µM, 100% = cells with rucaparib alone
[4] = at 0.000305 µM, OCI-C5x cells, without rucaparib
[5] = at 0.000305 µM, OCI-P5x cells, with rucaparib 20 µM, 100% = cells with rucaparib alone
[6] = at 0.000305 µM, OCI-P5x cells, without rucaparib
[7] = at 0.00122 µM, OCI-C5x cells, with rucaparib 10 µM, 100% = cells with rucaparib alone
[8] = at 0.00122 µM, OCI-C5x cells, without rucaparib
[9] = at 0.00122 µM, OCI-P5x cells, with rucaparib 20 µM, 100% = cells with rucaparib alone
[10] = at 0.00122 µM, OCI-P5x cells, without rucaparib
[11] = at 0.00488 µM, OCI-C5x cells, with rucaparib 10 µM, 100% = cells with rucaparib alone
[12] = at 0.00488 µM, OCI-C5x cells, without rucaparib
[13] = at 0.00488 µM, OCI-P5x cells, with rucaparib 20 µM, 100% = cells with rucaparib alone
[14] = at 0.00488 µM, OCI-P5x cells, without rucaparib
[15] = at 0.0195 µM, OCI-C5x cells, with rucaparib 10 µM, 100% = cells with rucaparib alone
[16] = at 0.0195 µM, OCI-C5x cells, without rucaparib
[17] = at 0.0195 µM, OCI-P5x cells, with rucaparib 20 µM, 100% = cells with rucaparib alone
[18] = at 0.0195 µM, OCI-P5x cells, without rucaparib
[19] = at 0.0781 µM, OCI-C5x cells, with rucaparib 10 µM, 100% = cells with rucaparib alone
[20] = at 0.0781 µM, OCI-C5x cells, without rucaparib
[21] = at 0.0781 µM, OCI-P5x cells, with rucaparib 20 µM, 100% = cells with rucaparib alone
[22] = at 0.0781 µM, OCI-P5x cells, without rucaparib
[23] = at 0.313 µM, OCI-C5x cells, with rucaparib 10 µM, 100% = cells with rucaparib alone
[24] = at 0.313 µM, OCI-C5x cells, without rucaparib
[25] = at 0.313 µM, OCI-P5x cells, with rucaparib 20 µM, 100% = cells with rucaparib alone
[26] = at 0.313 µM, OCI-P5x cells, without rucaparib
[27] = at 1.25 µM, OCI-C5x cells, with rucaparib 10 µM, 100% = cells with rucaparib alone
[28] = at 1.25 µM, OCI-C5x cells, without rucaparib
[29] = at 1.25 µM, OCI-P5x cells, with rucaparib 20 µM, 100% = cells with rucaparib alone
[30] = at 1.25 µM, OCI-P5x cells, without rucaparib
[31] = at 5 µM, OCI-C5x cells, with rucaparib 10 µM, 100% = cells with rucaparib alone
[32] = at 5 µM, OCI-C5x cells, without rucaparib

Measured: viability

COc1cc([C@H]2c3cc4c(cc3[C@@H](O[C@@H]3O[C@@H]5CO[C@@H](c6cccs6)O[C@H]5[C@H](O)[C@H]3O)[C@H]3COC(=O)[C@H]23)OCO4)cc(OC)c1O
active: [1] 12.4% | [2] 7.92%

C=C1/C(=C/C=C2\CCC[C@@]3(C)[C@H]2CC[C@H]3[C@H](C)/C=C/[C@@H](C)C(C)C)C[C@H](O)C[C@@H]1O
inactive: [5] 101% | [6] 100% | [9] 105% | [12] 104% | [13] 105% | [14] 102% | [15] 103% | [16] 100% | [17] 102% | [18] 102% | [20] 100% | [21] 105% | [22] 101% | [25] 107% | [26] 104% | [27] 101% | [28] 102% | [30] 103% | [31] 120% | [32] 111% | [1] 111% | [2] 103%
active: [3] 99.9% | [4] 95% | [7] 97.2% | [8] 100% | [10] 99.9% | [11] 94% | [19] 97.1% | [23] 96.7% | [24] 96.6% | [29] 98.4%

CO[C@H]1C[C@@H]2CC[C@@H](C)[C@@](O)(O2)C(=O)C(=O)N2CCCC[C@H]2C(=O)O[C@H]([C@H](C)C[C@@H]2CC[C@@H](O)[C@H](OC)C2)CC(=O)[C@H](C)/C=C(\C)[C@@H](O)[C@H](OC)C(=O)[C@H](C)C[C@H](C)/C=C/C=C/C=C/1C
inactive: [3] 117% | [4] 111% | [8] 102% | [15] 101% | [19] 103% | [23] 107% | [27] 105% | [31] 118% | [32] 107%
active: [5] 87.8% | [6] 75.2% | [7] 99.6% | [9] 91.5% | [10] 64.8% | [11] 94.9% | [12] 95.5% | [13] 83.5% | [14] 62.3% | [16] 95.6% | [17] 87.8% | [18] 62.5% | [20] 89.7% | [21] 92.1% | [22] 60% | [24] 97.8% | [25] 94.8% | [26] 63.9% | [28] 99.2% | [29] 93.7% | [30] 61.2% | [1] 65% | [2] 61%

O=c1[nH]c(=O)n([C@@H]2C[C@H](O)[C@@H](CO)O2)cc1F
active: [5] 67.7% | [6] 24.9% | [9] 65.1% | [10] 15.4% | [14] 98.1% | [15] 98.9% | [18] 100% | [26] 98.4% | [29] 89.4% | [30] 85.9% | [1] 72.1% | [2] 49.4%
inactive: [3] 115% | [4] 119% | [7] 111% | [8] 117% | [11] 106% | [12] 121% | [13] 105% | [16] 111% | [17] 104% | [19] 109% | [20] 120% | [21] 104% | [22] 109% | [23] 109% | [24] 114% | [25] 104% | [27] 117% | [28] 128% | [31] 185% | [32] 183%

COc1cc([C@H]2c3cc4c(cc3[C@@H](O[C@@H]3O[C@@H]5CO[C@@H](C)O[C@H]5[C@H](O)[C@@H]3O)[C@H]3COC(=O)[C@H]23)OCO4)cc(OC)c1O
active: [5] 99.3% | [6] 97.3% | [9] 96.5% | [10] 90.8% | [17] 98.6% | [18] 97.4% | [20] 95.6% | [21] 99.3% | [22] 98.6% | [23] 75.1% | [24] 64.7% | [25] 99.1% | [26] 82% | [27] 72% | [28] 61.6% | [29] 79.8% | [30] 42.6% | [31] 38.1% | [32] 29.3% | [1] 55.2% | [2] 26.7%
inactive: [3] 115% | [4] 108% | [7] 108% | [8] 103% | [11] 123% | [12] 100% | [13] 101% | [14] 101% | [15] 112% | [16] 103% | [19] 106%

Reference: PubChem BioAssay
